# Only some compounds are listed: those with a hit (about 3.1% of all), similar ones and a draw of the others.
# DRD3 agonist – qHTS of D3 Dopamine Receptor Agonist: qHTS | D(3) dopamine receptor (Homo sapiens), P35462 | D3R DiscoveRx beta-arrestin cells, luminescence, 90 min | max activation, % | 410,000 compounds, 0.58% hits | AID 652048, 2013; in the data active = max activation above about 30%
# Target sequence (P35462 whole entry, looked up): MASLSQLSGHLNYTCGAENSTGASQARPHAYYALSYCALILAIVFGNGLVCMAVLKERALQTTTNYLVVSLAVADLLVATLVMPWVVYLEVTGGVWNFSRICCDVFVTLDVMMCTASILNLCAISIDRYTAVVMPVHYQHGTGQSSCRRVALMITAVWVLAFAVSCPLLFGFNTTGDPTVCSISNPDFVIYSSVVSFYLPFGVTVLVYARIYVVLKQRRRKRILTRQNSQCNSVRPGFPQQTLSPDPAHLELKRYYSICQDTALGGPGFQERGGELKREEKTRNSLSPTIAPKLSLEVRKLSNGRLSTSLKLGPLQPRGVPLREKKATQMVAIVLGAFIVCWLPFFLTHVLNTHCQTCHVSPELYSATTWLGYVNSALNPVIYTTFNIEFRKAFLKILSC
#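 Cells at 1500/well, incubated overnight, then treated with pinned compounds (dopamine as control) for 90 min at 37 degrees C. DiscoveRx reagent added for 30 - 60 minutes at room temperature; luminescence read.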
# RGS4 inhibitor – Inhibitors of Regulator of G Protein Signaling (RGS) 4: qHTS | Regulator of G-protein signaling 4 (Homo sapiens), P49798 | Transcreener GDP fluorescence polarization, RGS4-accelerated GTP hydrolysis | Potency, µM (doses to about 114 µM), actives largely listed as inhibitors | 390,000 compounds, 0.039% hits | AID 504845, 2011; active = well fitted inhibition curve with a large enough effect; inconclusive = small, poorly fitted or top-dose-only effect; inactive = no such curve, though single readings can be large or run the other way; note: nearly all actives have a fitted effect of over 75% in size
# Target sequence (P49798 whole entry, looked up): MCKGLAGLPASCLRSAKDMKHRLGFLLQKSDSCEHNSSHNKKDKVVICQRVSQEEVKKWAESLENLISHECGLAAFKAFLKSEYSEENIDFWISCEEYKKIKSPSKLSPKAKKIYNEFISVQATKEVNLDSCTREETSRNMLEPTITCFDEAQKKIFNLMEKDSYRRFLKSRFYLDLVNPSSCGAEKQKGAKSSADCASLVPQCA
#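 MLSMR compounds (23 nl, pin-transferred) preincubated 10 min at room temperature with a 500nM (2x) first reagent, then RGS4 at 900nM (2x) plus Transcreener GDP mix added; fluorescence polarization (620/688 nm) read before and after 90 min at 30 °C.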
# uPA generation – qHTS for Inhibitors of Cell Surface uPA Generation; cell surface uPA generation assay, qHTS; Potency, µM (doses to about 38.3 µM), hits mostly inhibitors; 330,000 compounds, 0.31% hits; active = well fitted inhibition curve with a large enough effect; inconclusive = small, poorly fitted or top-dose-only effect; inactive = no such curve, though single readings can be large or run the other way; tested in mouse RAW 264.7 cells; note: nearly all actives have a fitted effect of over 55% in size
# D3 antag – qHTS of D3 Dopamine Receptor Antagonist: qHTS; D(3) dopamine receptor (Homo sapiens), P35462; D3R cells, DiscoveRx beta-arrestin luminescence, antagonist mode; active compounds read low; max response, negative = inhibition, %; 360,000 compounds, 2.5% hits; in the data active = max response below about -50%; inconclusive = no clear call, values can overlap the other calls
#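 Cells plated overnight at 1500 cells/well, then exposed to library compounds with dopamine controls for 90 minutes at 37 degrees C. DiscoveRx reagent added for 30–60 minutes at room temperature; luminescence read, quantitative HTS format.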
# Hits are given with their value; . = inactive; ? = inconclusive; / = no result shown; [ ] = another dose, or the depositor's remark.
SMILES,DRD3 agonist,RGS4 inhibitor,uPA generation,D3 antag
Cc1nc2ccc(S(=O)(=O)N(CC(=O)Nc3ccc(F)cc3F)Cc3ccccc3)cc2s1,.,.,/,/
Clc1ccc2nc(-c3ccco3)c(Cc3ccsc3)n2c1,.,/,/,-53
CCC(=O)C1=C(c2cccc([N+](=O)[O-])c2)N(C(=O)CC)n2c(nnc2-c2ccccc2)S1,.,.,/,/
CC(=O)/C(C(=N)N1CCN(Cc2ccccc2)CC1)=C(\C)O,.,.,.,-54
O=C(CSc1ncc(-c2ccccc2)n1C1CCCC1)N1CCc2ccccc21,.,.,.,-85
O=c1c2cc(NC(=S)NCCN3CCCCCC3)ccc2nc2n1CCCCC2,.,.,.,.
CCOC(=O)c1c(C)sc2c1N(C(=O)CCl)c1cc(Cl)ccc1S2,.,.,.,-60
Cc1cn([C@H]2C[C@H](O)[C@@H](/C=C/C(=O)NCCc3cccnc3)O2)c(=O)[nH]c1=O,59,/,/,.
Cc1cc(Sc2nnc(N)s2)c2ccccc2n1,.,.,3.2µM,?
CC(C)Cn1c(/C=N/Nc2nc3ccccc3[nH]2)nc2ccccc21,.,.,.,-70.8
CC(=O)c1ccccc1OCC(O)CN1CCN(c2ccccn2)CC1 (configuration not stated),.,.,.,.
O=C(NCc1ccccc1CN1CCCC1)c1ccc(S(=O)(=O)Nc2ccccc2)cc1,.,/,/,-59
CCc1ccc(-n2c(=S)sc3c(=O)[nH]c(SCC(=O)NC4CCCCC4)nc32)cc1,.,/,/,-51
COc1ccc(-n2cc(-c3ccccc3)c3c(NCCc4ccc(OC)c(OC)c4)ncnc32)cc1,.,.,/,/
O=C(c1ccc(Br)s1)N(Cc1cccnc1)c1nc2ccc(F)cc2s1,.,.,/,/
O=C(Nc1ccc(F)cc1)c1ccc(CN2CCc3ccccc3C2)cc1,.,.,.,.
CC(=O)Oc1ccc(C2(c3ccc(OC(C)=O)cc3)Oc3ccccc3NC2=O)cc1,.,/,/,/
CCOc1ccccc1C(=O)N1CCN(c2cccc(Cl)c2)CC1,.,.,/,.
CC(Cc1ccccn1)NC(=O)c1ccc(OC2CCN(CCc3ccccc3)CC2)cc1 (configuration not stated),.,.,.,-66
CCN(CC(=O)Nc1ccc(NC(C)=O)cc1)CC(=O)Nc1cccc(Cl)c1,.,.,.,.
O=C(Nc1ccc(N2CCN(C(=O)c3ccccc3)CC2)cc1)c1ccc2c(c1)OCCO2,.,.,?,.
O=[N+]([O-])c1ccc(O)c(/C=N/Nc2ccccn2)c1,.,.,.,-70
CC1CCN(C(=O)c2[nH]c(C(F)(F)F)nc2-c2ccccc2)CC1,.,/,/,-69
O=C(CCOc1ccccc1)Nc1ccnn1C1CCN(Cc2ccc(O)cc2)CC1,.,.,.,.
O=C(/C=C/c1ccccc1)Nc1nc(-c2cccs2)ns1,.,.,/,/
SMILES,DRD3 agonist,RGS4 inhibitor,uPA generation,D3 antag
O=C1c2ccccc2C(=O)C1c1ccc(F)cc1,62,/,/,/
COC(=O)c1ccc(NC(=O)N2CCN(Cc3cc(=O)n4nc(-c5ccc(C)cc5)sc4n3)CC2)cc1,.,.,/,/
Cc1ccccc1S(=O)(=O)Cc1ccc(C(=O)NCCN2CCN(Cc3ccccc3)CC2)o1,.,.,.,-51
CCOc1cc(C(=O)OCC(=O)c2c(N)n(C)c(=O)n(C)c2=O)cc(OCC)c1OCC,33,.,/,.
CCOC(=O)C1=CN(Cc2cccc(Br)c2)S(=O)(=O)N(C)C1C (configuration not stated),.,.,.,.
O=C(NCc1ccc2c(c1)OCO2)C(=O)NCC1OCCCN1S(=O)(=O)c1ccccc1 (configuration not stated),.,/,/,.
Cc1ccc(NC(=O)NNC(=O)C2CC(c3cccnc3)=NO2)cc1 (configuration not stated),.,.,.,-62
CN1CCN(C(=O)c2ccc(C3SCC(=O)N3Cc3ccco3)cc2)CC1 (configuration not stated),.,?,.,-59
Cc1ccc(NC(=O)C2CCCN(c3cnccn3)C2)cc1Cl (configuration not stated),.,.,/,/
C(#Cc1ccccc1)CN1CCCCC1,.,.,.,?
CC1C/C(=C/c2ccncc2)C(=O)/C(=C/c2ccncc2)C1 (configuration not stated),.,?,3.5µM,.
O=S(=O)(Nc1ccc(-c2ccc(N3CCCCCC3)nn2)cc1)c1cccc(C(F)(F)F)c1,.,.,/,/
CCCN1CCC(C(=O)NC(c2ccc(Cl)cc2)c2ccsc2)CC1 (configuration not stated),.,/,/,-56.2
C=CCn1c(Sc2ncc([N+](=O)[O-])s2)n[nH]c1=O,.,?,.,-80.4
CCCCc1nnc(SCc2cc(=O)c3cc(F)ccc3[nH]2)n1C,.,.,/,/
COc1ccc(-c2nc3cccc(C)n3c2Nc2ccc(C)cc2)cc1,/,.,/,/
Cc1noc(C)c1CSc1nc2ccccc2nc1NS(=O)(=O)c1ccc(Cl)cc1,.,.[11.4 µM],.,-51.2
Clc1nc(-c2ccccn2)nc2scc(-c3ccccc3)c12,.,.,10µM,.
COc1ccc(NS(=O)(=O)c2cc(NC(=O)c3ccc(=O)[nH]c3)ccc2C)cc1,.,.,.,.
CC1(CCC(=O)N2CCCC(N3CCN(c4cccc(C(F)(F)F)c4)CC3)C2)CC1 (configuration not stated),.,.,?,-66
Nc1c(N2CCCC2)c2ccccc2oc1=O,44,.,.,.
N#Cc1ccc(C(=O)NC(=S)NC2CCCCC2)cc1,.,.,.,-55
O=C1CC(c2nnc(Cc3ccc(F)cc3)o2)CN1c1ccccc1 (configuration not stated),.,.,/,/
Clc1ccc(OCc2nc(-c3ccc(-n4cccc4)cc3)no2)cc1,.,.,/,/
O=C(Nc1ccc(C(=O)OCc2cc(=O)n3c4c(sc3n2)CCCC4)cc1)c1ccc(Cl)cc1,.,.,/,/
Cc1cc(C)cc(NC(=O)Nc2ccc3nc(N4CCN(C)CC4)cc(C)c3c2)c1,.,.,/,/
COC(=O)[C@]1(C)N[C@H](CN(C)C(=O)Nc2ccc(Cl)cc2)[C@@H]2C(=O)N(Cc3ccccc3)C(=O)[C@@H]21,.,.,.,?
COC(=O)Nc1ccc(SCC(=O)c2cccc([N+](=O)[O-])c2)cc1,.,.,?,-60.3

# Screens deposited in PubChem BioAssay by National Center for Advancing Translational Sciences (NCATS).
